Experimental data from PubChem BioAssay AID1159580 (chemical genetic matrix, 2015).
The whole screen tested about 5,500 compounds, of which about 2,000 (36%) were called active. Not shown: some 18% with an inconclusive outcome. This is one part of the list. Unmarked numbers belong to inactive results. Rule as the data show it: active = normalized growth mostly below about 0.91 (no sharp cut-off); inconclusive = no clear call, values can overlap the other calls; inactive = mostly above about 0.92.

Test: chemical genetic growth profiling, strain panel (AID 1159580);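 also: tested at 20 µM; growth read once vehicle control cultures reached saturation at 30 °C; 1 = growth at the plate median or of vehicle wells; lower values mean less growth of the strain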
Details: S. cerevisiae deletion strains, growth OD

For `O=C1c2ccccc2O[C@@H](c2ccccc2)[C@@H]1NCc1ccccc1`, the normalized growth (locus YAR019C, strain CDC15, stronger effect = lower value) was 0.915, the normalized growth (locus YBL105C, strain PKC1, stronger effect = lower value) was 0.916 and the normalized growth (locus YBR135W, strain CKS1, stronger effect = lower value) was 0.922. For the same compound, the normalized growth (locus YBR136W, strain MEC1, stronger effect = lower value) was 0.921, the normalized growth (locus YBR160W, strain CDC28, stronger effect = lower value) was 0.922 and the normalized growth (locus YDL017W, strain CDC7, stronger effect = lower value) was 0.915. The normalized growth (locus YDL028C, strain MPS1, stronger effect = lower value) was 0.919, the normalized growth (locus YDL101C, strain DUN1, stronger effect = lower value) was 0.905 (active) and the normalized growth (locus YDL108W, strain KIN28, stronger effect = lower value) was 0.929. For the same compound, the normalized growth (locus YDL132W, strain cdc53, stronger effect = lower value) was 0.893 (active), the normalized growth (locus YDL214C, strain PRR2, stronger effect = lower value) was 0.867 and the normalized growth (locus YDR052C, strain DBF4, stronger effect = lower value) was 0.914. The normalized growth (locus YDR054C, strain cdc34, stronger effect = lower value) was 0.879, the normalized growth (locus YDR226W, strain ADK1, stronger effect = lower value) was 0.896 (active) and the normalized growth (locus YDR477W, strain SNF1, stronger effect = lower value) was 0.853. It also gave a normalized growth (locus YER123W, strain YCK3, stronger effect = lower value) of 0.836, a normalized growth (locus YER133W, strain GLC7, stronger effect = lower value) of 0.836 and a normalized growth (locus YFL009W, strain cdc4, stronger effect = lower value) of 0.894. For the same compound, the normalized growth (locus YFL029C, strain CAK1, stronger effect = lower value) was 0.909, the normalized growth (locus YFR003C, strain YPI1, stronger effect = lower value) was 0.916 and the normalized growth (locus YFR019W, strain FAB1, stronger effect = lower value) was 0.894. For the same compound, the normalized growth (locus YFR028C, strain CDC14, stronger effect = lower value) was 0.891 (active), the normalized growth (locus YGR040W, strain KSS1, stronger effect = lower value) was 0.85 and the normalized growth (locus YGR052W, strain FMP48, stronger effect = lower value) was 0.856. For the same compound, the normalized growth (locus YGR092W, strain DBF2, stronger effect = lower value) was 0.844, the normalized growth (locus YHR030C, strain SLT2, stronger effect = lower value) was 0.677 (active) and the normalized growth (locus YHR079C, strain IRE1, stronger effect = lower value) was 0.839. For the same compound, the normalized growth (locus YHR082C, strain KSP1, stronger effect = lower value) was 0.906, the normalized growth (locus YHR205W, strain SCH9, stronger effect = lower value) was 0.905 and the normalized growth (locus YIL147C, strain SLN1, stronger effect = lower value) was 0.915. It also gave a normalized growth (locus YJL095W, strain BCK1, stronger effect = lower value) of 0.751, a normalized growth (locus YJL128C, strain PBS2, stronger effect = lower value) of 0.874 and a normalized growth (locus YJL157C, strain FAR1, stronger effect = lower value) of 0.835. The normalized growth (locus YJR016C, strain ILV3, stronger effect = lower value) was 0.906, the normalized growth (locus YJR066W, strain TOR1 (second series), stronger effect = lower value) was 0.76 and the normalized growth (locus YJR066W, strain TOR1, stronger effect = lower value) was 0.864. For the same compound, the normalized growth (locus YKL048C, strain ELM1, stronger effect = lower value) was 0.897, the normalized growth (locus YKL067W, strain YNK1, stronger effect = lower value) was 0.89 and the normalized growth (locus YKL101W, strain HSL1, stronger effect = lower value) was 0.899. The normalized growth (locus YKL193C, strain SDS22, stronger effect = lower value) was 0.905, the normalized growth (locus YKL203C, strain TOR2, stronger effect = lower value) was 0.918 and the normalized growth (locus YLR113W, strain HOG1, stronger effect = lower value) was 0.739 (active). It also gave a normalized growth (locus YLR133W, strain CKI1, stronger effect = lower value) of 0.89, a normalized growth (locus YLR403W, strain SFP1, stronger effect = lower value) of 0.834 and a normalized growth (locus YML070W, strain DAK1, stronger effect = lower value) of 0.85. It also gave a normalized growth (locus YMR001C, strain CDC5, stronger effect = lower value) of 0.899, a normalized growth (locus YMR205C, strain PFK2 (second series), stronger effect = lower value) of 0.863 and a normalized growth (locus YMR277W, strain FCP1, stronger effect = lower value) of 0.904. The normalized growth (locus YNL006W, strain LST8, stronger effect = lower value) was 0.915, the normalized growth (locus YNL020C, strain ARK1, stronger effect = lower value) was 0.88 and the normalized growth (locus YNL161W, strain CBK1, stronger effect = lower value) was 0.903. It also gave a normalized growth (locus YNL183C, strain NPR1, stronger effect = lower value) of 0.92, a normalized growth (locus YNL207W, strain RIO2, stronger effect = lower value) of 0.89 and a normalized growth (locus YNL222W, strain SSU72, stronger effect = lower value) of 0.923. For the same compound, the normalized growth (locus YNL307C, strain MCK1 (second series), stronger effect = lower value) was 0.895, the normalized growth (locus YOL078W, strain AVO1, stronger effect = lower value) was 0.903 and the normalized growth (locus YOL136C, strain PFK27, stronger effect = lower value) was 0.863. The normalized growth (locus YOR061W, strain CKA2, stronger effect = lower value) was 0.849, the normalized growth (locus YOR119C, strain RIO1, stronger effect = lower value) was 0.89 and the normalized growth (locus YOR231W, strain MKK1, stronger effect = lower value) was 0.887. For the same compound, the normalized growth (locus YOR329C, strain SCD5, stronger effect = lower value) was 0.911, the normalized growth (locus YPL031C, strain PHO85, stronger effect = lower value) was 0.841 and the normalized growth (locus YPL153C, strain RAD53, stronger effect = lower value) was 0.846. The normalized growth (locus YPL204W, strain HRR25, stronger effect = lower value) was 0.825, the normalized growth (locus YPL209C, strain IPL1, stronger effect = lower value) was 0.918 and the normalized growth (locus YPL256C, strain CLN2, stronger effect = lower value) was 0.846 (active). The normalized growth (locus YPR025C, strain CCL1, stronger effect = lower value) was 0.922, the normalized growth (locus YPR106W, strain ISR1, stronger effect = lower value) was 0.909 and the normalized growth (locus YPR111W, strain DBF20, stronger effect = lower value) was 0.911. It also gave a normalized growth (strain NNK1, stronger effect = lower value) of 0.891 and a normalized growth (strain TSCII, stronger effect = lower value) of 0.885.
